Source: PubChem BioAssay AID504727 (Broad Institute, 2011)
Values without a mark were called inactive. The source made the active and inactive calls.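 How the source made its calls: active means fitted half-maximal concentration AC50 at or below ten times the highest valid tested dose, with signal falling as DNA is displaced (actives reach about 34 µM in these data); inconclusive means flat fit at moderate signal loss, or poor fit quality; inactive means the rest, including signal rising instead of falling.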

Test: DNA intercalators displacing acridine orange, dose response, artefact control for KSHV LANA DNA-binding inhibitor project, biochemical, fluorescence polarization, cherry-picked samples, set 2 (AID 504727)
Conditions: AC50: Acridine orange-DNA displacement

SMILES | AC50
O=C(Cn1c2ccccc2c2nc3n(c(=O)c21)CCS3)Nc1ccccc1C(F)(F)F | inactive
N=c1ccn(Cc2ccc(Cl)cc2)cc1 | inactive
C=CC[C@@H](CC(=O)N(CCO)Cc1ccccc1)C(=O)NC[C@H](OC(=O)[C@@H](CC=C)CC(=O)OC(C)(C)C)c1ccccc1 | inactive
O=C(Nc1ccccc1F)C(=Cc1sc(N2CCOCC2)nc1-c1ccccc1)C(=O)Nc1ccccc1F | 25.1 µM (active)
CN(c1ccccc1)S(=O)(=O)c1cccc(NS(=O)(=O)c2cccc(C(=O)O)c2)c1 | inactive
Clc1ccc(C2=CC(c3ccco3)n3ncnc3N2)cc1 (configuration not stated) | inactive
CC(=O)O[C@@H]1[C@@H](OC(C)=O)[C@H](n2ccc3cc([N+](=O)[O-])ccc32)OC[C@@H]1OC(C)=O | inactive
COc1cccc2[nH]c(C(=O)NC(C)c3ccccc3)cc12 (configuration not stated) | inactive
COc1ccc(C(=O)OCC(=O)NC2CC2)cc1S(=O)(=O)Nc1ccc(C)cc1 | inactive
COCCN(CCOC)Cc1c(O)ccc2c1O/C(=C\c1ccco1)C2=O | 27.5 µM (active)
Cc1ccc2c(c1)nnn2C1CCN(C(=O)c2cccs2)CC1 | inactive
Cc1ccc(C)c(N2CCN(C(=O)c3cc4ccccn4n3)CC2)c1 | inactive
COC(=O)c1cccc(COC(=O)c2ccccc2NC(=O)c2ccco2)c1 | inactive
Cn1c(=O)c2c(nc(SCC(=O)NCc3ccc4c(c3)OCO4)n2Cc2ccc(Cl)cc2)n(C)c1=O | inactive
O=C(CCN1C(=O)/C(=C/c2ccco2)SC1=S)Nc1ccc(C(=O)O)c(O)c1 | inactive
CC(C)[C@H](NC(=O)c1ccccc1F)C(=O)NC1CCCCCCC1 | inactive
COC(=O)C(NC(=O)C(C)NC(=O)OCc1ccccc1)C(C)C (configuration not stated) | > 35 µM
O=C(CN(Cc1ccccc1F)C(=O)c1csnn1)NCc1ccc2c(c1)OCO2 | inactive
Cc1cc(C)n(CC(=O)NNC(=O)CC(C)c2ccccc2)n1 (configuration not stated) | inactive
CCc1noc(C)c1C(=O)N1CCCC(N2CCN(c3ccc(F)cc3)CC2)C1 (configuration not stated) | inactive
COc1ccc(NS(=O)(=O)c2cccc3ccccc23)cc1 | inactive
Cc1c(C#N)c(=O)c(-[n+]2ccccc2)c([S-])n1-c1ccc(Cl)cc1 | inactive
CCOC(=O)C1C2C=CC3(CN(c4cccc(Cl)c4)C(=O)C13)O2 (configuration not stated) | inactive
COCCCNc1c2c3c(cccc3[nH]c1=O)C(=O)c1ccccc1-2 | 0.63 µM (active)

SMILES | AC50
CCCCn1c(N)c(N(CCOC)C(=O)c2cc(C)oc2C)c(=O)[nH]c1=O | inactive
NNc1nnc2c3cc(F)ccc3n(Cc3ccccc3)c2n1 | inactive
O=C(c1coc(=O)c(Br)c1)N1CCCc2ccccc21 | inactive
COc1ccc(NC(=O)Cc2nnc(SCC(=O)Nc3nccs3)n2C)cc1 | inactive
O=C(NCCN1CCN(C(=O)c2cccs2)CC1)c1cccs1 | inactive
Cc1cc(-c2nnc(SCC(=O)Nc3ccccc3)n2C)no1 | inactive
Cn1nc(-c2ccccc2)c2nc3ccccc3nc21 | 35.8 µM (active)
COc1ccc(OC)c(NC(=O)c2nnn(Cc3ccc(Br)cc3F)c2N)c1 | inactive
COc1cccc(NC(=O)CN(C)CC(=O)NCc2ccco2)c1 | inactive
OCCN(CCO)c1nc(N2CCCCC2)c2nc(N(CCO)CCO)nc(N3CCCCC3)c2n1 | 8.59 µM (active)
Cc1sc2nnn(CC(=O)N3CCN(C(=O)c4ccco4)CC3)c(=O)c2c1C | inactive
O=C(O)COc1ccc2c(c1)O/C(=C\c1ccco1)C2=O | inactive
COc1cc(O)c(C(C)=O)c(CC(=O)O)c1 | inactive
O=C1CC(=O)N(Cc2ccco2)C(=O)N1 | inactive
CCN(C(=O)c1cccc(S(=O)(=O)N2CCc3ccccc32)c1)C1CCS(=O)(=O)C1 (configuration not stated) | inactive
Brc1ccc(-c2noc(COc3ccc4c(c3)CCC4)n2)o1 | inactive
Cn1c(=O)c2c(nc(N/N=C/c3ccc(OC(=O)c4ccco4)cc3)n2Cc2ccc(F)cc2)n(C)c1=O | inactive
Cc1noc(C)c1-c1nc(CSc2ccccc2)no1 | inactive
COc1ccc(-c2cnc3n2CCCCC3)cc1 | inactive
O=C(Cn1ncc(N2CCCC2)c(Cl)c1=O)c1ccc(Cl)cc1 | inactive
CCc1sc(C(=O)NNC(=O)CNC(=O)c2ccccc2F)cc1C | inactive
O=c1cc2c(=O)oc3cc(O)c(O)oc3c2c(O)c1O | inactive
CS(=O)(=O)Nc1nc2n(n1)C(c1ccccc1)C=C(c1ccc(Br)cc1)N2 (configuration not stated) | 18 µM (active)
